Common to all, as to assay: DAPPL (digital affinity profiling via proximity ligation, sequencing); 10 mM Tris-HCl pH 7.5, 50 mM NaCl, 1 mM DTT, 4% glycerol, room temperature, 30 min; GST-TFs on glutathione beads, 16-mer random dsDNA library, 0.1% formaldehyde crosslink after washing; high values mean tight binding
One experiment has as its target T1, FLI1 (Homo sapiens, UniProt Q01543 1-452).
T1 sequence: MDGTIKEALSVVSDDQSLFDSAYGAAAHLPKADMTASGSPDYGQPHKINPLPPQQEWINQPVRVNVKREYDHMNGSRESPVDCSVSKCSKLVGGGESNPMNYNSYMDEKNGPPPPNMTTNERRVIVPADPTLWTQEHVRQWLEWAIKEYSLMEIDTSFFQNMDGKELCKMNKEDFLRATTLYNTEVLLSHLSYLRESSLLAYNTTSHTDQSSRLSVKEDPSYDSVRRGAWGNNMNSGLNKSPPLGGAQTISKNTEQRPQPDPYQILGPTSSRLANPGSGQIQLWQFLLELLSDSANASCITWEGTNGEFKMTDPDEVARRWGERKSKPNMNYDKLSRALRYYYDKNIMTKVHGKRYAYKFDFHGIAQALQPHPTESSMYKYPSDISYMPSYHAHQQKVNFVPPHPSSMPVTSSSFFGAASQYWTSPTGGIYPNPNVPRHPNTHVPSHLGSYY
The conditions noted are these: protein: recombinant; tags: N-terminal GST; dsDNA, one strand shown. In a few lines:
(§1)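 The binding signal reported is, for every hexamer, its read frequency for a factor over its read frequency for the tag-only sample. Reads came from pools of yeast-expressed, GST-fused human transcription factors on glutathione beads, barcoded with DNA and mixed with that sample, which were incubated with 200 nmole of a random double-stranded 16-mer DNA library in Tris/NaCl/DTT/glycerol buffer at room temperature for 30 min. After washing, the pools were crosslinked with 0.1% formaldehyde, proximity-ligated with BsaI/T4 ligase for 1 h at 37 °C, PCR-amplified and sequenced on an Illumina NextSeq500.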

The next experiment addresses HSF1 (Homo sapiens, UniProt Q00613 1-529). The settings on record: protein: recombinant; tags: N-terminal GST; chain copies: 3; dsDNA, one strand shown. In short, it runs like this:
as §1

For another experiment, the target named is T2, ETV2 (Homo sapiens, UniProt O00321 1-342).
T2 sequence: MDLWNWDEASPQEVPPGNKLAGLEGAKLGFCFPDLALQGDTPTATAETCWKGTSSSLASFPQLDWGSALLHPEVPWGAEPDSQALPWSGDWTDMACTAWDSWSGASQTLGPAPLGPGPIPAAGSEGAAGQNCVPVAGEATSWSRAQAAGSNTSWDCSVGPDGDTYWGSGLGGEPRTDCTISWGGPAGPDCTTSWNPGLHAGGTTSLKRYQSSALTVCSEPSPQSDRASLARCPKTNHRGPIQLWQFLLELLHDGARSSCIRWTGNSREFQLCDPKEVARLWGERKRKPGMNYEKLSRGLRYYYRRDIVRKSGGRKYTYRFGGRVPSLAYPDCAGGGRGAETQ
The settings on record: protein: recombinant; tags: N-terminal GST; dsDNA, one strand shown. In a few lines:
as §1

For another experiment, the target named is CRX (Homo sapiens, UniProt O43186 1-299). The settings on record: protein: recombinant; tags: N-terminal GST; dsDNA, one strand shown. In short, it runs like this:
as §1

For the next experiment, the target named is T3, FEV (Homo sapiens, UniProt Q99581 1-238).
T3 sequence: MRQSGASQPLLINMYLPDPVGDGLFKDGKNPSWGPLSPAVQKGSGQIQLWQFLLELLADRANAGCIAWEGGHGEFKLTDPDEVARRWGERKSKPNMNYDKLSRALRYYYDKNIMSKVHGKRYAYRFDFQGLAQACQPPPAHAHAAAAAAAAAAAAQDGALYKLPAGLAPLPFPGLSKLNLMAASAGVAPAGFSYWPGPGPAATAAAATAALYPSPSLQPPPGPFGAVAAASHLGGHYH
The settings on record: protein: recombinant; tags: N-terminal GST; dsDNA, one strand shown. In short, it runs like this: as §1

The target of a further experiment is SPI1 (Homo sapiens, UniProt P17947 1-270). The conditions noted are these: protein: recombinant; tags: N-terminal GST; dsDNA, one strand shown. In short, it runs like this: as §1
Another experiment has as its target T4, ELF5 (Homo sapiens, UniProt Q9UKW6-2 1-255).
T4 sequence: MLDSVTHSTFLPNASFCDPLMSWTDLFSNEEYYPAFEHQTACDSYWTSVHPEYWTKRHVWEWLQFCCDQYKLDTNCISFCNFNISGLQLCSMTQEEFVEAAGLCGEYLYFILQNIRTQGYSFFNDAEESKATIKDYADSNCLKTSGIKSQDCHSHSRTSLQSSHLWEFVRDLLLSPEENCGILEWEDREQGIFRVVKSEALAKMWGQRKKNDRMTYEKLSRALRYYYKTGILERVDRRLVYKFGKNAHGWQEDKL
The settings on record: protein: recombinant; tags: N-terminal GST; dsDNA, one strand shown. In short, it runs like this: as §1

Sequence of HSF1 (Q00613 whole entry): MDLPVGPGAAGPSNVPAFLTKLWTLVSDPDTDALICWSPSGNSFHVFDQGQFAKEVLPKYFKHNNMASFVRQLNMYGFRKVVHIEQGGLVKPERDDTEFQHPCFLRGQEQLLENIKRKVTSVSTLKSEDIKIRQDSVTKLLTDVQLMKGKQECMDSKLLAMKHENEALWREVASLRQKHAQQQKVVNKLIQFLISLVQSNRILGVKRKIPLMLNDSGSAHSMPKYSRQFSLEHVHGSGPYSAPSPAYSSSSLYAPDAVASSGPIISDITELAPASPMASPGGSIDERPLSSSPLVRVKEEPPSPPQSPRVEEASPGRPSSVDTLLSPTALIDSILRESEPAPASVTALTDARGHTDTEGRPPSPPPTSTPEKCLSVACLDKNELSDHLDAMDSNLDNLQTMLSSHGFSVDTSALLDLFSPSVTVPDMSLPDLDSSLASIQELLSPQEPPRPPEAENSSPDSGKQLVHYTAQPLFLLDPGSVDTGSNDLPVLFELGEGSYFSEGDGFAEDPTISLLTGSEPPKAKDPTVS
Sequence of CRX (O43186 whole entry): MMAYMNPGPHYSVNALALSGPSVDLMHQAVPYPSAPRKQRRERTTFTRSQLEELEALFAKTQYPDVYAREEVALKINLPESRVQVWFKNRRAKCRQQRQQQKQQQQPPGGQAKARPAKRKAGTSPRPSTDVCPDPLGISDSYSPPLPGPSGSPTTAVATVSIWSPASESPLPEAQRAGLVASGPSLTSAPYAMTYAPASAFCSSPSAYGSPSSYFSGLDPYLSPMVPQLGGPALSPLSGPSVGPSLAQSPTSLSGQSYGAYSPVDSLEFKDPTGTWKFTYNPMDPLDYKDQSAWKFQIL

As to AGATCT, the binding signal in the experiment with FLI1 was 1.06 fold enrichment (6-mer frequency, TF over GST control); in the experiment with HSF1, 1.47 fold enrichment (6-mer frequency, TF over GST control); with ETV2 it was 1.11 fold enrichment (6-mer frequency, TF over GST control); in the experiment with CRX, 1.33 fold enrichment (6-mer frequency, TF over GST control).

As to TTAGAT, the binding signal with FLI1 was 1.05 fold enrichment (6-mer frequency, TF over GST control); in the experiment with FEV it was 1.01 fold enrichment (6-mer frequency, TF over GST control); in the experiment with HSF1, 1.49 fold enrichment (6-mer frequency, TF over GST control); with ETV2, 1.16 fold enrichment (6-mer frequency, TF over GST control); with CRX, 2.04 fold enrichment (6-mer frequency, TF over GST control).

Consider CTTAAG, for which the binding signal is 1.06 fold enrichment (6-mer frequency, TF over GST control) in the experiment with FLI1; 1 fold enrichment (6-mer frequency, TF over GST control) with SPI1; 1.05 fold enrichment (6-mer frequency, TF over GST control) with FEV; 1.7 fold enrichment (6-mer frequency, TF over GST control) with HSF1; 1.13 fold enrichment (6-mer frequency, TF over GST control) with ETV2; 2.69 fold enrichment (6-mer frequency, TF over GST control) in the experiment with CRX. In addition, the binding signal in the experiment with ELF5 was 1.09 fold enrichment (6-mer frequency, TF over GST control).

Consider TAGATA, for which the binding signal in the experiment with FLI1 is 1.07 fold enrichment (6-mer frequency, TF over GST control); in the experiment with HSF1, 1.46 fold enrichment (6-mer frequency, TF over GST control); with ETV2 it was 1.12 fold enrichment (6-mer frequency, TF over GST control); in the experiment with CRX, 1.48 fold enrichment (6-mer frequency, TF over GST control).

Consider GATTTA, for which the binding signal with FLI1 is 1.02 fold enrichment (6-mer frequency, TF over GST control); in the experiment with HSF1 it was 1.54 fold enrichment (6-mer frequency, TF over GST control); in the experiment with ETV2 it was 1.05 fold enrichment (6-mer frequency, TF over GST control); with CRX it was 2.33 fold enrichment (6-mer frequency, TF over GST control).

Turning to TAAGGG, the binding signal with FLI1 was 1.01 fold enrichment (6-mer frequency, TF over GST control); with FEV it was 1 fold enrichment (6-mer frequency, TF over GST control); with HSF1, 1.12 fold enrichment (6-mer frequency, TF over GST control); with CRX it was 1.49 fold enrichment (6-mer frequency, TF over GST control); with ELF5, 1.06 fold enrichment (6-mer frequency, TF over GST control).

For the sequence GCCCGA, the binding signal with FLI1 is 1.12 fold enrichment (6-mer frequency, TF over GST control); with SPI1 it was 1.01 fold enrichment (6-mer frequency, TF over GST control); with FEV, 1.07 fold enrichment (6-mer frequency, TF over GST control); with HSF1 it was 1.1 fold enrichment (6-mer frequency, TF over GST control).

As for TAAGCA, the binding signal with FLI1 is 1.08 fold enrichment (6-mer frequency, TF over GST control); with FEV, 1.04 fold enrichment (6-mer frequency, TF over GST control); in the experiment with HSF1, 1.29 fold enrichment (6-mer frequency, TF over GST control); in the experiment with CRX, 1.7 fold enrichment (6-mer frequency, TF over GST control); in the experiment with ELF5, 1.02 fold enrichment (6-mer frequency, TF over GST control).

On to GGATCT, for which the binding signal with FLI1 was 1.08 fold enrichment (6-mer frequency, TF over GST control); with SPI1, 1.02 fold enrichment (6-mer frequency, TF over GST control); with HSF1, 1.07 fold enrichment (6-mer frequency, TF over GST control); in the experiment with CRX it was 1.15 fold enrichment (6-mer frequency, TF over GST control); with ELF5 it was 1.17 fold enrichment (6-mer frequency, TF over GST control).

Take TCGAGC: the binding signal with FLI1 was 1.02 fold enrichment (6-mer frequency, TF over GST control); in the experiment with HSF1, 1.46 fold enrichment (6-mer frequency, TF over GST control); with ETV2, 1.04 fold enrichment (6-mer frequency, TF over GST control); with CRX it was 1.01 fold enrichment (6-mer frequency, TF over GST control).

Consider AGTCTC, for which the binding signal in the experiment with FLI1 was 1.04 fold enrichment (6-mer frequency, TF over GST control); in the experiment with SPI1, 1.07 fold enrichment (6-mer frequency, TF over GST control); with HSF1, 1 fold enrichment (6-mer frequency, TF over GST control).

As to ATAAGA, the binding signal with FLI1 is 1.02 fold enrichment (6-mer frequency, TF over GST control); with SPI1, 1.13 fold enrichment (6-mer frequency, TF over GST control); with FEV it was 1.01 fold enrichment (6-mer frequency, TF over GST control); in the experiment with HSF1, 1.54 fold enrichment (6-mer frequency, TF over GST control); with ETV2, 1.03 fold enrichment (6-mer frequency, TF over GST control); with CRX, 1.97 fold enrichment (6-mer frequency, TF over GST control). Also, in the experiment with ELF5, the binding signal is 1.02 fold enrichment (6-mer frequency, TF over GST control).

Take TGATTA: the binding signal with FLI1 was 1.07 fold enrichment (6-mer frequency, TF over GST control); with HSF1 it was 1.58 fold enrichment (6-mer frequency, TF over GST control); in the experiment with ETV2 it was 1.07 fold enrichment (6-mer frequency, TF over GST control); with CRX it was 2.23 fold enrichment (6-mer frequency, TF over GST control); with ELF5 it was 1.03 fold enrichment (6-mer frequency, TF over GST control).

As to GTTCGC, the binding signal was 1.06 fold enrichment (6-mer frequency, TF over GST control) in the experiment with FLI1; 1.04 fold enrichment (6-mer frequency, TF over GST control) with SPI1; 1.06 fold enrichment (6-mer frequency, TF over GST control) with FEV; 1.12 fold enrichment (6-mer frequency, TF over GST control) with HSF1; 1.11 fold enrichment (6-mer frequency, TF over GST control) in the experiment with ETV2; 1.01 fold enrichment (6-mer frequency, TF over GST control) with ELF5.

For TAAAGG, the binding signal with FLI1 was 1.04 fold enrichment (6-mer frequency, TF over GST control); with SPI1 it was 1.03 fold enrichment (6-mer frequency, TF over GST control); with FEV, 1.02 fold enrichment (6-mer frequency, TF over GST control); in the experiment with HSF1 it was 1.15 fold enrichment (6-mer frequency, TF over GST control); with CRX, 1.56 fold enrichment (6-mer frequency, TF over GST control); with ELF5 it was 1.1 fold enrichment (6-mer frequency, TF over GST control).

For the sequence ACCTAG, the binding signal is 1.01 fold enrichment (6-mer frequency, TF over GST control) with FLI1; 1.02 fold enrichment (6-mer frequency, TF over GST control) with SPI1; 1.03 fold enrichment (6-mer frequency, TF over GST control) with FEV; 1.21 fold enrichment (6-mer frequency, TF over GST control) in the experiment with HSF1.

In the case of TCAATC, the binding signal with FLI1 is 1.08 fold enrichment (6-mer frequency, TF over GST control); with SPI1, 1.06 fold enrichment (6-mer frequency, TF over GST control); with HSF1 it was 1.13 fold enrichment (6-mer frequency, TF over GST control); with ETV2, 1.13 fold enrichment (6-mer frequency, TF over GST control); with CRX it was 1.33 fold enrichment (6-mer frequency, TF over GST control).

With CTAGCC, the binding signal in the experiment with FLI1 is 1.07 fold enrichment (6-mer frequency, TF over GST control); with SPI1 it was 1.1 fold enrichment (6-mer frequency, TF over GST control); with HSF1, 1.05 fold enrichment (6-mer frequency, TF over GST control); in the experiment with ETV2 it was 1.06 fold enrichment (6-mer frequency, TF over GST control).

Take CGTTTA: the binding signal in the experiment with FLI1 was 1.08 fold enrichment (6-mer frequency, TF over GST control); with SPI1, 1.06 fold enrichment (6-mer frequency, TF over GST control); with FEV, 1.09 fold enrichment (6-mer frequency, TF over GST control); with HSF1, 1.06 fold enrichment (6-mer frequency, TF over GST control); with ETV2 it was 1.03 fold enrichment (6-mer frequency, TF over GST control); in the experiment with CRX, 1.19 fold enrichment (6-mer frequency, TF over GST control). In addition, the binding signal with ELF5 was 1.07 fold enrichment (6-mer frequency, TF over GST control).

These data come from publication PMC7862700, “An all-to-all approach to the identification of sequence-specific readers for epigenetic DNA modifications on cytosine”.
